Source: PubChem (Broad Institute)
This excerpt belongs to a sample that is enriched for hits.
U2OS ROS induce: inducers of reactive oxygen species in cancer cells; U2OS ROS induction, H2DCF-DA fluorescence; hit rate 2% among 46,000; ROS induction (% of piperlongumine), % at 10 µM; in the data active = ROS induction above about 79%, passing the limit was not always enough;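 note: 0% = DMSO vehicle median and 100% = reference compound median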
* = called active by the depositor.

Results for COC(=O)c1cc(O)cc(OC)c1C(=O)c1c(O)cc(C)cc1OC ?
U2OS ROS induce: -6

What do the screens show for `CCCCN(CC)S(=O)(=O)c1ccc2[nH]c(=O)cc(C(=O)NCCc3ccc(Cl)cc3)c2c1`?
U2OS ROS induce: -3

How did CCCCc1c(C)c(C#N)c2nc3ccccc3n2c1NCCN1CCOCC1 do in these assays?
U2OS ROS induce: 96*

Results for C[C@H]1CN([C@@H](C)CO)C(=O)Cc2cc(NC(=O)Cc3cn(C)c4ccccc34)ccc2O[C@@H]1CN(C)Cc1ccc(Oc2ccccc2)cc1 ?
U2OS ROS induce: 35

What do the screens show for `Cc1noc(C)c1S(=O)(=O)Nc1ccc2c(c1)C(=O)N([C@H](C)CO)C[C@@H](C)[C@@H](CN(C)Cc1ccc3c(c1)OCO3)O2`?
U2OS ROS induce: 11

What do the screens show for `O=C(Nc1ncnc2oc(-c3ccccc3)c(-c3ccccc3)c12)c1ccccc1`?
U2OS ROS induce: 58

How did Cc1onc(-c2ccccc2Cl)c1C(=O)N(Cc1nc(-c2ccccc2)no1)C1CCCCC1 do in these assays?
U2OS ROS induce: 11

What do the screens show for `C[C@@H]1CN([C@@H](C)CO)C(=O)c2cccc(NC(=O)c3ccc(-c4nccs4)cc3)c2O[C@H]1CN(C)Cc1ccc(C(=O)Nc2ccccc2N)cc1`?
U2OS ROS induce: 63

Results for CCOC(=O)c1ccc(NC(=O)CSc2nc(N)c3c4c(sc3n2)CCC4)cc1 ?
U2OS ROS induce: -36

What do the screens show for `C[C@@H]1CCCCO[C@@H](CN(C)S(=O)(=O)c2ccc(Cl)cc2)[C@@H](C)CN([C@H](C)CO)C(=O)c2cc(NC(=O)c3ccncc3)ccc2O1`?
U2OS ROS induce: 11

How did C[C@@H]1CN([C@@H](C)CO)C(=O)Cc2cc(NC(=O)Cc3ccccc3)ccc2O[C@@H]1CN(C)CC1CCCCC1 do in these assays?
U2OS ROS induce: 4

What do the screens show for `CN(CC(=O)C1=C(c2ccc(Br)cc2)C(=O)c2ccccc2C1=O)c1ccccc1`?
U2OS ROS induce: 17

How did COc1ccc(CN(C)C[C@@H]2OCCCC[C@@H](C)Oc3ccc(NC(=O)Nc4ccc(F)cc4)cc3C(=O)N([C@H](C)CO)C[C@@H]2C)cc1 do in these assays?
U2OS ROS induce: 119*

How did C[C@@H]1CCCCO[C@@H](CN(C)C(=O)C2CCCCC2)[C@@H](C)CN([C@H](C)CO)C(=O)c2cc(NC(=O)Nc3ccccc3)ccc2O1 do in these assays?
U2OS ROS induce: 24

How did COc1ccc(C#Cc2ccc3c(c2)[C@]2(C(=O)N3)[C@H](C(=O)N3CCc4cc(OC)c(OC)cc4C3)[C@H]3C(=O)O[C@H](c4ccccc4)[C@H](c4ccccc4)N3[C@@H]2c2ccccc2OCCO)cc1 do in these assays?
U2OS ROS induce: 17

Results for CCOc1ccc(OCC(=O)Nc2ccc(C)cc2[N+](=O)[O-])cc1 ?
U2OS ROS induce: 13

How did CCN(CC)C(=S)CSc1nc(-c2ccccc2)cc(-c2ccco2)c1C#N do in these assays?
U2OS ROS induce: 58

What do the screens show for `c1ccc(-c2ccc3c4ccccc4cc-3o2)cc1`?
U2OS ROS induce: 14

What do the screens show for `CCn1c(C(=O)NCc2ccccc2)cc2oc3ccccc3c21`?
U2OS ROS induce: -11

Results for C[C@@H]1CN([C@H](C)CO)C(=O)c2cccc(NC(=O)c3ccc(-c4nccs4)cc3)c2O[C@H]1CN(C)Cc1ccc(C(F)(F)F)cc1 ?
U2OS ROS induce: 105*

Results for COc1ccc(-c2cc(C(F)(F)F)n3ncc(C(=O)NCc4nc5ccccc5[nH]4)c3n2)cc1OC ?
U2OS ROS induce: 151*

Results for CC(C)NC(=O)CSCc1cnn(-c2ccccc2)c1-n1cccc1 ?
U2OS ROS induce: -5

What do the screens show for `O=C(Nc1nc2ccc(Cl)cc2s1)C1CN(C(c2ccccc2)c2ccccc2)C1`?
U2OS ROS induce: 10

How did C[C@@H]1CN([C@@H](C)CO)C(=O)Cc2cc(NC(=O)Nc3cccc4ccccc34)ccc2O[C@@H]1CN(C)C(=O)Nc1ccc(C(F)(F)F)cc1 do in these assays?
U2OS ROS induce: 162*

What do the screens show for `COc1ccc(C#Cc2ccc3c(c2)[C@]2(C(=O)N3)[C@H](c3ccccc3OCCO)N3[C@H](c4ccccc4)[C@H](c4ccccc4)OC(=O)[C@H]3[C@@H]2C(=O)N2CCc3cc(OC)c(OC)cc3C2)cc1`?
U2OS ROS induce: 64

Results for CCOC(=O)c1sc2nc(SCc3cccc(Cl)c3)n(Cc3cccs3)c(=O)c2c1C ?
U2OS ROS induce: 4

How did C/C=C/C=C/C(=O)c1cc(C)c(O)c(C)c1O do in these assays?
U2OS ROS induce: 102*

What do the screens show for `NC(=O)CSc1ncnc2c1nnn2Cc1ccc(F)cc1`?
U2OS ROS induce: 135*

How did Cc1ccc(S[C@]2(C(=O)NC3CC3)CC(=O)N(C3CCCCC3)[C@@H]2c2ccc(CO)cc2I)cc1 do in these assays?
U2OS ROS induce: 11

Results for NC(N)=NS(=O)(=O)c1ccc(NC(=O)c2ccco2)cc1 ?
U2OS ROS induce: 29

How did Cc1ccc(-n2cnc3cc(NC(=O)c4ccccc4)ccc32)cc1 do in these assays?
U2OS ROS induce: 19

How did CCN1C(=O)/C(=C\c2ccsc2)SC1=S do in these assays?
U2OS ROS induce: 9

Results for COc1cccc(NC(=O)Cn2ncc3c4ccccc4n(C)c3c2=O)c1 ?
U2OS ROS induce: -9

How did O=C(OCc1ccc2nonc2c1)c1c2c(nc3ccccc13)CCCC2 do in these assays?
U2OS ROS induce: 18

How did COC(=O)COc1cccc(NC(=O)c2cc(OC)cc(OC)c2)c1 do in these assays?
U2OS ROS induce: 108*

Results for COc1ccc(C(=O)NCc2cccnc2)cc1C(=O)NCc1cccnc1 ?
U2OS ROS induce: -3

What do the screens show for `Cc1cc2c(cc1S(=O)(=O)N1CCc3ccccc31)OCC(=O)N2`?
U2OS ROS induce: 18

Results for CCOC(=O)c1cnc2c(ccc3ccccc32)c1NCC(C)C ?
U2OS ROS induce: 15

How did O=C(c1cnn2c(C(F)(F)F)cc(-c3ccccc3)nc12)N1CCCC1 do in these assays?
U2OS ROS induce: 6

What do the screens show for `COc1ccc(NC(=O)O[C@H]2[C@@H]3OC(=O)[C@H](Cc4ccccc4)C/C=C/C[C@@H](Cc4ccccc4)C(=O)O[C@H]3[C@@H](OC)O[C@@H]2CO)cc1`?
U2OS ROS induce: 36

What do the screens show for `Cc1ccc(/C=C/c2onc3c(=O)[nH]nc(C)c23)cc1`?
U2OS ROS induce: 119*

What do the screens show for `Cc1cc(NC(=O)c2nn3c(C(F)(F)F)cc(-c4ccccc4)nc3c2Cl)nn1CC(=O)N1CCOCC1`?
U2OS ROS induce: -18

How did Cc1ccc(NC(=O)c2ccc(-c3ccccc3)cc2)nc1 do in these assays?
U2OS ROS induce: 66

Results for CNC(=O)C1CCN(c2nc3ccccc3n3cccc23)CC1 ?
U2OS ROS induce: -9
